From PubChem
PKM2 act: increases activity of human pyruvate kinase M2. AID 1631. 260,000 compounds, 0.34% hits. P14618. purified PKM2, Kinase-Glo ATP luminescence, activation; response scale: 0% is enzyme alone, no compound. Potency, µM (series often up to 57.5 µM), inactives show at the highest dose activation, hits mostly activators; also: nearly all actives have a fitted effect of over 55% in size
Target sequence (P14618 whole entry, looked up): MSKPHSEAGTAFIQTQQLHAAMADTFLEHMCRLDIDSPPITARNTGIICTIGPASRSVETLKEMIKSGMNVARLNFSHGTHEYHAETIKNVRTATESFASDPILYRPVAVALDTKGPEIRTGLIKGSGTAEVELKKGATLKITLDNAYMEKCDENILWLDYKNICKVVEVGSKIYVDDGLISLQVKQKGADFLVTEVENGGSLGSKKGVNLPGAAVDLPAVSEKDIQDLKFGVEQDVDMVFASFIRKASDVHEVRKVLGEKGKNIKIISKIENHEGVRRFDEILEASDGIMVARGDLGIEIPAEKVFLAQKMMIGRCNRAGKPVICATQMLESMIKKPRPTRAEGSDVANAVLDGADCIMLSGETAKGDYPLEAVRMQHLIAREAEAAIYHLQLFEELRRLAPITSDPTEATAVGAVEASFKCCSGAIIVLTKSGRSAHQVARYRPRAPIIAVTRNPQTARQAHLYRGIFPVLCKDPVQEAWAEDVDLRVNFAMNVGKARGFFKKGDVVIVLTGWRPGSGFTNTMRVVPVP
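Purified hPK-M2 (>95% pure) converted ADP (0.1 mM final) to ATP with 0.5 mM PEP in 50 mM imidazole pH7.2, KCl, MgCl2, Tween 20, BSA; 1 h at room temperature. ATP detected by Kinase-Glo luminescence.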
RECQ1 helicase: blocks DNA unwinding by human RECQ1. Potency, µM (series often up to 57.3 µM), inactives show at the highest dose activity, negative = inhibition, hits mostly inhibitors. RECQ1 DNA unwinding, red fluorescence kinetic read. 240,000 compounds, 0.54% hits. AID 2549;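 also: plate controls were vehicle for no effect and no enzyme for full effect; nearly all actives have a fitted effect of over 30% in size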
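50 nM RECQ1T1 preincubated 15 min with compound in Tris pH 8.0 buffer with MgCl2, DTT, Tween-20 and 2.5 ug/ml poly(dI-dC); started with 200 nM TAMRA/BHQ-2 forked duplex and 2 mM ATP. Unwinding read as fluorescence (525/598 nm), two reads 2 h apart.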
JMJD2E inh: blocks human JMJD2E demethylase activity | Potency, µM (titrated, usually from 57.1 µM), for inactives: top-dose activity change, negative = inhibition, most hits filed as inhibitors | JMJD2E catalytic domain, FDH-coupled NADH fluorescence (FDH is formaldehyde dehydrogenase) | 230,000 compounds, 1.6% hits; active = well fitted inhibition curve with a large enough effect, not every such curve was filed as active; inconclusive = small, poorly fitted or top-dose-only effect, or another doubt; inactive = no such curve, though single readings can be large or run the other way;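 also: 0% = wells with enzyme and -100% = buffer wells without enzyme; nearly all actives have a fitted effect of over 50% in size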
BLM inh: Bloom syndrome helicase (human) inhibition. P54132. recombinant BLM DNA unwinding, fluorescence dequenching. Potency, µM (doses to about 56.1 µM), for inactives: at the highest dose activity change, negative = inhibition, most hits filed as inhibitors. 350,000 compounds, 0.2% hits. AID 2528;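 also: plate controls were vehicle for no effect and no enzyme for full effect; nearly all actives have a fitted effect of over 35% in size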
APE1 inh-1: blocks human APE1 abasic DNA cleavage; recombinant APE1, TAMRA/BHQ-2 abasic DNA cleavage fluorescence; 350,000 compounds, 0.35% hits; Potency, µM (series often up to 65.8 µM), without a hit: top-dose activity change, negative = inhibition, actives largely listed as inhibitors; P27695;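 also: plate controls were vehicle for no effect and reference inhibitor for full effect; nearly all actives have a fitted effect of over 55% in size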
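APE1 at 0.75 nM preincubated 15 min at room temperature with compound. Reaction then started with 50 nM double-stranded THF-abasic substrate labelled with TAMRA/BHQ-2, and 525/598 nm fluorescence read kinetically. Activity taken as third-minus-first read difference, normalized to DMSO and NSC13755 controls.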
DNA dye displace: counter-screen for APE1 inhibitors: DNA dye displacement | Potency, µM (doses to about 28.5 µM), for inactives: top-dose activity change, negative = inhibition, actives largely listed as inhibitors | 480 compounds, 7% hits | shares compounds with APE1 inh-1 | DNA fluorescent dye displacement counterscreen, fluorescence;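 also: loss of thiazole orange fluorescence as the dye is displaced from duplex DNA; 0% = ThO with dsDNA and no compound and -100% = ThO without dsDNA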
EndoIV counter: blocks E. coli endonuclease IV DNA cleavage | Potency, µM (top dose mostly 27.1 µM), for the others: at the highest dose activity change, negative = inhibition, actives largely listed as inhibitors | shares compounds with APE1 inh-1 | 560 compounds, 4% hits | E. coli Endo IV, fluorogenic AP-site DNA cleavage;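 also: plate controls were uninhibited enzyme wells for no effect and no enzyme buffer wells for full effect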
APE1 inh-2: confirmation of inhibitors of human APE1 endonuclease | shares compounds with APE1 inh-1 | purified APE1, fluorogenic abasic-site DNA cleavage | Potency, µM (top dose mostly 57.1 µM), for inactives: at the highest dose activity change, negative = inhibition, actives largely listed as inhibitors | 750 compounds, 44% hits; also: nearly all actives have a fitted effect of over 30% in size
APE1 FP inh: displaces DNA from human APE1 in FP assay | APE1 binding to TAMRA-labelled double-stranded DNA, fluorescence polarization displacement | AID 2573 | shares compounds with APE1 inh-1 | 480 compounds, 7% hits | Potency, µM (highest dose often 28.5 µM), without a hit: top-dose activity, negative = inhibition, hits mostly inhibitors
* hit, by the source's call; i = inactive; ? = inconclusive; nt = no result shown; [ ] = remark or other dose. Only a selection was taken, and hits are over-represented in it overall. Unless noted, calls follow the shape of the dose curve; as a rule, active = well fitted curve in the direction sought with a large enough effect; inconclusive = small, poorly fitted or top-dose-only effect, or another doubt; inactive = no such curve, though single readings can be large; an effect the other way counts as inactive or inconclusive. Unless noted, % is scaled to controls: 0 for no effect and ±100 for the full control effect; potency is read from the fitted curve at half-maximal effect.

SMILES	PKM2 act	RECQ1 helicase	JMJD2E inh	BLM inh	APE1 inh-1	DNA dye displace	EndoIV counter	APE1 inh-2	APE1 FP inh
O=c1c(O)cc(C2Oc3cc(O)cc(O)c3CC2O)cc2c(C3Oc4cc(O)cc(O)c4CC3O)cc(O)c(O)c12 (stereo not drawn)	nt	3.2µM*	25µM*	28µM*	0.5µM*	nt	?	2.5µM*	nt
Cc1cc2c3c(cccc3n1)C(=O)c1ccccc1-2	nt	-8%	17%	20%	?	?	6%	?	2.5µM*
COc1ccc2nc(C)cc(SCC(=O)N/N=C/c3ccc(O)c(O)c3)c2c1	25µM*	?	5µM*	-13%	?	?	115%	7.9µM*	3%
Cc1ccc(C(=O)O)cc1-c1ccc(/C=C2\SC(=O)N(CC(=O)Nc3ccccc3)C2=O)o1	?	-17%	?	-6%	?	nt	nt	40µM*	nt
COC(=O)C1(C(=O)OC)C[C@@H]2CON=C2[C@H]1c1ccccc1	nt	-6%	-4%	0%	0%	nt	nt	nt	nt
CCC(=O)OC1(C)C(=O)C=C2C=C(CCCNC(=O)OC(C)(C)C)OC=C2C1=O (stereo not drawn)	nt	-8%	-13%	6%	17%	nt	nt	nt	nt
COC(=O)c1ccc(=O)c2nc3/c(=C/O)c(O)cc(=O)c3[nH]c12	-4%	?	8.9µM*	18µM*	?	?	?	?	-28%
CC(=O)N/N=C/c1ccc([N+](=O)[O-])o1	nt	nt	nt	4%	nt	nt	nt	nt	nt
CC(=O)c1ccc(NC(=O)c2ccc3nc(-c4ccco4)c(-c4ccco4)nc3c2)cc1	24%	8.9µM*	?	16µM*	?	8.9µM*	?	4µM*	-46%
COc1ccccc1CC(=O)N1CCN(S(=O)(=O)c2cccs2)CC1	27%	nt	nt	-2%	31%	nt	nt	nt	nt
Cn1c(SCC(=O)Nc2ccc3nc(SCC(=O)N4CCCC4)sc3c2)nnc1-c1ccccc1	-1%	?	-10%	-27%	?	nt	nt	-39%	nt
CCOc1cc(/C=C2\C(=O)N(c3ccc(C(N)=O)cc3)N=C2C)ccc1OC(=O)c1cccs1	-3%	-1%	?	-17%	28µM*	?	-10%	-7%[24.4 µM]	-6%
CCN(CC)c1ccc(/C=N/Nc2ccc(C)cc2)c(O)c1	4%	0%	?	-4%	-1%	nt	nt	nt	nt
O=[N+]([O-])c1ccc(-n2cccn2)c(-c2nn[nH]n2)c1	5%	-3%	0%	-8%	3%	nt	nt	nt	nt
Nc1nc2c(c(=O)[nH]1)N(C=O)C(CNc1ccc(C(=O)N[C@@H](CCC(=O)O)C(=O)O)cc1)CN2 (stereo partly drawn)	nt	nt	nt	nt	11%[21 µM]	nt	nt	nt	nt
COc1cccc2c(SCC(=O)N/N=C/c3ccc(O)c(O)c3)cc(C)nc12	?	25µM*	16µM*	?	8.9µM*	-26%	93%	5µM*	-7%
Cc1ccc(S(=O)(=O)Oc2ccc(C3C4=C(CCCC4=O)OC4=C3C(=O)CCC4)cc2)cc1	1%	-10%	6%	-11%	-3%	nt	nt	nt	nt
O=C(CN1C(=O)CC(c2ccc(F)cc2)=Nc2ccccc21)NCc1ccccc1Cl	nt	nt	nt	-1%	nt	nt	nt	nt	nt
Nc1ccc(NC(=O)c2ccc(C(=O)Nc3ccc(N)cc3)cc2)cc1	-40%	-21%	2%	5%	0%	nt	nt	?	nt
Cn1cc(/C=N/NC(=O)c2cc3cc(Br)ccc3o2)c2ccccc21	0%	i	-2%	-2%	3%	nt	nt	nt	nt
Cc1ccc(NC(=O)CSc2nc(N)cc(=O)[nH]2)cc1Cl	2%	-28%	9%	-4%	35µM*	?	0%	-5%[24.4 µM]	-4%
Cc1ccc2nc(CSc3nnc(-c4ccco4)o3)cc(=O)n2c1	-2%	?	?	?	22µM*	-7%	4%	-22%	-4%
CCCCCCCC/C=C\CCCCCCCCCCCC(=O)O	nt	-23%	nt	-14%	-10%	nt	nt	nt	nt
Fc1ccc(N=c2ssnc2Cl)c(F)c1	-26%	-1%	?	-1%	1%	nt	nt	nt	nt
O=C(Cc1csc(N2CCOCC2)n1)N/N=C/c1ccc(O)c(O)c1O	?	?	8.9µM*	-12%	2.2µM*	?	92%	?	4%
SMILES	PKM2 act	RECQ1 helicase	JMJD2E inh	BLM inh	APE1 inh-1	DNA dye displace	EndoIV counter	APE1 inh-2	APE1 FP inh
CC(=O)NCCCC[C@H](NC(=O)OC(C)(C)C)C(=O)Nc1ccc2c(C(F)(F)F)cc(=O)oc2c1	nt	-6%	nt	-4%	4%	nt	nt	nt	nt
CCOC(=O)N1CCC(N2Cc3cccc(C(=O)NCc4ccc5c(c4)OCO5)c3C2=O)CC1	7%	-10%	-6%	-21%	?	nt	nt	?	nt
O=C(O)c1cccc(NC(=S)NC(NC(=O)c2cccc([N+](=O)[O-])c2)C(Cl)(Cl)Cl)c1 (stereo not drawn)	-3%	0%	2%	-10%	?	nt	nt	?	nt
CS(=O)(=O)N1Cc2ccccc2CC1C(=O)OCC(=O)Nc1ccc2ccccc2c1 (stereo not drawn)	7%	-16%	4%	-20%	?	?	?	?	?
CCCS(=O)(=O)c1ncc(Cl)c(C(=O)N2CCN(c3ccc(OC)cc3)CC2)n1	nt	nt	nt	-1%	nt	nt	nt	nt	nt
CCOC(=O)NC1(NC(C)C)Oc2ccccc2O1	-12%	-21%	?	0%	22µM*	-5%	4%	?	0%
O=C(O)c1ccc(COc2ccccc2/C=C2/NC(=O)N(c3cccc(Cl)c3)C2=O)cc1	0%	?	?	20µM*	?	nt	nt	16µM*	nt
Cc1cccc(N2CCN(C(=O)c3ccc4c(Cl)c5c(nc4c3)CCCC5)CC2)c1C	nt	nt	nt	-9%	nt	nt	nt	nt	nt
Cc1cc2nc(-c3ccc(SCc4ccc(C(=O)O)cc4)nc3)[nH]c2cc1C	22%	-8%	?	?	4%	nt	nt	40µM*	nt
C#C[C@]1(O)CC[C@H]2[C@@H]3CCC4=CCCC[C@@H]4[C@H]3C(=C)C[C@@]21CC	nt	nt	nt	-11%	nt	nt	nt	nt	nt
